# Test results from PubChem BioAssay.
# Target: Carbonic anhydrase 2 (Homo sapiens) (UniProt P00918)
# Assay: CAII small-molecule binders, profiling panel, biochemical, small-molecule microarray, Alexa647-labelled CAII (AID 1122)
# Details: CAII-A647 binding fluorescence, higher = more signal
row,SMILES,composite z-score
1,COCCCNC(=O)[C@@]1(Sc2ccc(C)cc2)CC(=O)N(C2CCCCC2)[C@@H]1c1ccc(CO)cc1I,0.481
2,[N-]=[N+]=NCc1ccccc1C[C@]1(C(=O)O)COC(c2ccc(OCCCO)cc2)=N1,0.805
3,COC(=O)[C@@]1(Cc2ccc(OC)cc2)[C@H]2c3cc(C(=O)N(C)C)n(Cc4ccsc4Br)c3C[C@H]2CN1C(=O)c1ccccc1,0.898
4,CCCCC(=C=CC[C@@H](O)c1ccc(OCCO)cc1)C[C@@H](O)c1ccccn1,0.326
5,O=C1NC(=O)C2C1C=CC(C(O)c1cccc(O)c1)N2Nc1ccc(Cl)cc1Cl (stereo not given),0.757
6,[N-]=[N+]=NCc1ccccc1C[C@]1(C(=O)NCc2ccccc2)N=C(c2ccc(OCCCO)cc2)O[C@H]1c1ccccc1CN=[N+]=[N-],0.727
7,O=C1O[C@H](c2ccccc2)[C@H](c2ccccc2)N2[C@H]1[C@@H](C(=O)N1CCN(c3ncccn3)CC1)[C@]1(C(=O)Nc3ccccc31)[C@H]2c1ccc(O)cc1,0.672
8,COC(=O)[C@@]1(Cc2ccc(F)cc2)[C@H]2c3cc(C(=O)N4CCCC4)n(CCO)c3C[C@H]2CN1C(=O)c1ccccc1,0.753
9,O=C1NC(=O)C2C1C=CC(C(O)c1ccc(F)cc1)N2Nc1ccccn1 (stereo not given),0.831
10,CC[C@H](C)C(=O)O[C@H]1CC[C@]2(C)C3=C(CCC2C1(C)C)[C@]1(C)CC[C@H]([C@H](C)CCCC(C)C)[C@@]1(C)CC3 (stereo not given in full),-0.0247
11,CCCC[C@H]1OB(O)C[C@H]2C1=C(COC)C[C@H]1C(=O)C=CC(=O)[C@H]12,-0.104
12,CCCCCCCCCCC(O)C1C=CC2C(=O)N(C)C(=O)C2N1N1CCCCC1 (stereo not given),-0.284
13,C=CC[C@]1(C(=O)NCCCOC)N=C(c2ccc(OCCCO)cc2)O[C@H]1c1ccccc1,0.783
14,CC1CC/C=C\[C@H]2OC34C=CCN(c5ccc(Cl)cc5)C(=O)[C@H]3N(CCCO)C(=O)[C@]4(C)C2C(=O)O1 (stereo not given in full),0.931
15,C=C(CC1([C@@H](NP(=O)(c2ccccc2)c2ccccc2)[C@H]2C[C@@H]2CCN(C(=O)OCC)S(=O)(=O)c2ccc(C)cc2)CC1)c1ccccc1,0.355
16,COCC1=C([C@H](O)CCc2ccccc2)[C@H](CO)n2c(=O)n(-c3ccccc3)c(=O)n2C1,-0.447
17,COC(=O)c1ccc([C@H](NC(=O)c2ccccc2)[C@]2(C)C[C@H]2C2CCCCC2)cc1,0.158
18,COCCOC(=O)N1C(=O)[C@@]2(c3cc(C#CC4=CCCCC4)ccc31)[C@H](c1ccccc1OCCO)N1[C@H](c3ccccc3)[C@H](c3ccccc3)OC(=O)[C@H]1[C@@H]2C(N)=O,0.265

row,SMILES,composite z-score
1,C=CCC(OC(C)=O)[C@@H]1[C@@H](N(Cc2cc3ccccc3o2)C(=O)Cc2ccc(OC)cc2)c2cc(OCCCO)ccc2N1C(=O)Cc1ccc2ccccc2c1 (stereo not given in full),-0.061
2,COc1ccc([Si](C)(C)[C@H]2[C@H](CCO)O[C@@]3(C(=O)N(Cc4ccccc4)c4ccc(N(C=O)c5ccccc5)cc43)[C@@H]2C)cc1,0.189
3,CC(C)CNC(=O)[C@@H]1c2ccccc2C(=O)N(Cc2ccccc2Cl)[C@H]1c1ccc(CO)cc1,0.687
4,CCCCNC(=O)c1ccc(C#C[Si](C)(C)C)c(OC(C)=O)c1,-0.14
5,COc1cc2c(cc1O)C(c1ccc(CN3CCCC3)cc1)N(Cc1cccc(OC(F)(F)F)c1)CC2 (stereo not given),0.546
6,C=CCOC(=O)[C@H]1[C@@H]2C(=O)O[C@@H](c3ccccc3)[C@@H](c3ccccc3)N2[C@@H](c2ccc(OCCOC(=O)[C@H]3C[C@H]4C(=O)NCC(=O)N4[C@H]3c3ccc(O)cc3)cc2)[C@]12C(=O)Nc1ccc(I)cc12,0.0742
7,NC(=O)N1C(=O)C2C(C1=O)C1C=C(CCCO)C2C(c2ccc(CN3CCCC3)cc2)N1Cc1cccc(OC(F)(F)F)c1 (stereo not given),0.203
8,C=C(CCCC)C(=O)CC[C@H](OC(C)=O)c1ccccc1OCCO,0.113
9,C=CCC(OC(C)=O)[C@@H]1[C@@H](N(Cc2cccc3ccccc23)C(=O)c2ccc(-c3ccccc3)cc2)c2cc(OCCCO)ccc2N1C(=O)c1ccc2ccccc2n1 (stereo not given in full),0.0528
10,COC(=O)[C@@]1(Cc2ccccc2)[C@@H]2[C@@H](CC(=O)[C@H]2CC(=O)C(=O)N(C)C)CN1C(=O)c1ccccc1,0.838
11,COCCOC(=O)N1C(=O)[C@@]2(c3cc(C#Cc4ccc(OC)cc4)ccc31)[C@H](C(=O)Nc1nc3ccccc3s1)[C@H]1C(=O)O[C@H](c3ccccc3)[C@H](c3ccccc3)N1[C@@H]2c1ccccc1OCCO,0.547
12,CCc1cccc(NC(=O)O[C@H]2[C@H](OC(=O)Nc3ccc4c(c3)OCO4)[C@H](OC(=O)Nc3ccc4c(c3)OCO4)[C@@H](OC)O[C@@H]2CO)c1,0.486
13,C=C(COC)/C(=C/C[C@H](OC(=O)c1ccncc1)c1cccc(OCCO)c1)c1cnc2ccccc2c1,0.855
14,COCCn1c(C(=O)N2CCCC2)cc2c1C[C@H]1CN(C(=O)c3ccccc3)[C@@](Cc3ccccc3)(C(=O)OC)[C@@H]21,0.676
15,O=C1C2C=CC(C(O)C(c3ccccc3)c3ccccc3)N(Nc3ccccc3)C2C(=O)N1c1ccccc1 (stereo not given),0.619
16,Cc1ccc(S(=O)(=O)N2[C@@H](c3ccccc3)C(C(=O)O)=CC[C@H]2c2ccc(C#N)cc2)cc1,0.802
17,C=CCC(OC(C)=O)[C@@H]1[C@@H](N(Cc2cc3ccccc3o2)C(=O)c2ccc(-c3ccccc3)cc2)c2cc(OCCCO)ccc2N1C(=O)c1ccc2ccccc2n1 (stereo not given in full),0.0088
